DAX1 inh-1: inhibitors of human orphan nuclear receptor DAX1 (NR0B1); P51843; HEK293 Gal4-DAX1 luciferase reporter, luminescence; inhibition, % at 6.75 µM; 0.99% of 340,000 active; AID 504766;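 active means inhibition above the mean over all tested compounds plus 3 SD, cut at about 4.2% in these data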;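 further: 0% = DAX1-transfected cells with DMSO and 100% = empty-vector control cells with DMSO; inhibition shows as a rise in luminescence from relieved DAX1 repression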
SMARCA2 act: activators of SMARCA2 function. activation, % at 9.1 µM. 1% of 370,000 active. MG213 cells, MMTV-luciferase reporter, dexamethasone, overnight; in the data active means activation above about 7.8%;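 further: 0% = vehicle wells and 100% = reference activator wells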
ssDAF-12 act: activates DAF-12 receptor from parasite S. stercoralis; HEK293 ssDAF-12/GRIP1 lit1-tk-luc reporter, luminescence; % of 3 µM dafachronic acid response; activation, % at 6.8 µM; 1% of 370,000 active; AID 652126;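 active means activation above the mean over all tested compounds plus 3 SD, cut at about 0.9% in these data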;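 further: 0% = DMSO-only wells and 100% = 3 µM delta7-dafachronic acid wells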
DAX1 inh-2: DAX1 (NR0B1) inhibition, primary screen. HEK293T StAR-luciferase reporter, SF-1/DAX-1 repression relief. inhibition, % at 6.8 µM. 1.1% of 370,000 active. AID 652010;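 active means inhibition above the mean over all tested compounds plus 3 SD, cut at about 3.6% in these data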;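 further: 0% = DAX-1 cells with DMSO and 100% = cells lacking DAX-1 with DMSO; higher inhibition means more luminescence from relief of DAX-1 repression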
hcDAF-12 act: H. contortus DAF-12 activation, primary screen; 1.4% of 370,000 active; AID 652067; HEK293 hcDAF-12 lit1-tk-luc reporter, luminescence; 0% DMSO, 100% Δ7-dafachronic acid; activation, % at 6.8 µM;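 active means activation above the mean of all tested compounds plus 3 SD, cut at about 5.5% in these data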;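 further: 100% = response to 3 µM Δ7-dafachronic acid high control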
hgDAF-12 ag: hgDAF-12 agonism, primary luciferase screen; activation, % at 6.8 µM; HEK293 GAL4-hgDAF12 UAS-luciferase reporter, agonist luminescence; normalized to butyrate control; 1.8% of 370,000 active;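 active means activation above a cutoff set at the mean of all screened compounds plus 3 SD, cut at about 10% in these data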;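 further: 0% = DMSO wells and 100% = sodium butyrate wells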
DAX1 conf: NR0B1 (human) inhibition, confirmation; inhibition, % at 6.8 µM; 87% of 2,400 active; shares compounds with DAX1 inh-2; HEK293T StAR-promoter luciferase reporter, SF-1/DAX-1 repression;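 active means inhibition above the average of every tested compound plus 3 SD, cut at about 3.8% in these data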;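 further: 0% = DAX-1 cells with DMSO and 100% = no DAX-1 control cells with DMSO; active compounds raise luminescence by relieving repression of the StAR reporter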
SF1 mutant ctr: counter-screen for DAX1 inhibitors: nonselective inhibitors with SF-1 AF2 mutant; 78% of 2,400 active; HEK293 StAR-luciferase, luminescence; AID 652136; inhibition, % at 6.8 µM; shares compounds with DAX1 inh-2;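 active means inhibition above the mean of all tested compounds plus 3 SD, cut at about 3% in these data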;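 further: 0% = DAX-1 transfected cells with DMSO and 100% = cells without DAX-1 with DMSO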
LXRb hcDAF ctr: counter-screen for hcDAF-12 agonists: agonists of human LXR-beta; shares compounds with hcDAF-12 act; HEK293 Gal4-LXR tk-luc reporter, luminescence, 24 h; normalized: DMSO 0%, positive control 100%; activation, % at 6.8 µM; 3,400 tested, under 10 active;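 active means mean percent activation of the reporter above a cutoff set as the average over tested compounds plus their standard deviation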
Target sequence (P55055 whole entry, looked up, the tested form may be a part): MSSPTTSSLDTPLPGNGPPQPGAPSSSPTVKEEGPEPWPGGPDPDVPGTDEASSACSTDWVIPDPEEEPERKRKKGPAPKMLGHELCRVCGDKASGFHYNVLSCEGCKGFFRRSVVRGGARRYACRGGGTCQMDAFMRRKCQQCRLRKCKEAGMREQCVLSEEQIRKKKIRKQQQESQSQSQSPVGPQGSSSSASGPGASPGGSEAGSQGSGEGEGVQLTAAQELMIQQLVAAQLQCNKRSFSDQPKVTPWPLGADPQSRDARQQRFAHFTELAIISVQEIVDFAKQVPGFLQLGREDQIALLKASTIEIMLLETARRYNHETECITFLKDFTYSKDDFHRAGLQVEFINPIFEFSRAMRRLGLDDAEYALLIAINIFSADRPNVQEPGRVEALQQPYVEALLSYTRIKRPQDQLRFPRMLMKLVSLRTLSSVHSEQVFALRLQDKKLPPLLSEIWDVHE
hcDAF12 conf: hcDAF-12 agonism, confirmation assay; 61% of 3,400 active; HEK293 hcDAF-12 lit1-tk-luc reporter, luminescence; % of Δ7-dafachronic acid response; shares compounds with hcDAF-12 act; activation, % at 6.8 µM;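 active means mean activation across triplicate tests above the threshold derived from the earlier primary screen, cut at about 5.5% in these data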;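 further: 0% = DMSO only wells and 100% = 3 µM Δ7-dafachronic acid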
hgDAF12 conf: hgDAF-12 agonism, confirmation assay. shares compounds with hgDAF-12 ag. HEK293 GAL4-hgDAF12 luciferase reporter, agonist mode; percent of butyrate response. activation, % at 6.8 µM. 80% of 3,300 active. AID 743050;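 active means mean activation over triplicate wells above the hit cutoff derived from the earlier primary screen, cut at about 11% in these data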;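 further: 0% = DMSO low control and 100% = 2 mM sodium butyrate high control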
LXR ag 2: activates human LXR-beta, counter-screen for DAF-12 agonists; HEK293 Gal4-LXR luciferase reporter, 24 h; shares compounds with hgDAF-12 ag; activation, % at 6.8 µM; 3,300 tested, under 10 active;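 active means mean activation of the triplicate above a set limit carried over from the primary screen, none filed active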
Numbers without * were called inactive. The list is not random: actives were taken first. Their share in the collection is about 4.8%.

`O=C(CSc1nnc(-c2csc3c2CCCC3)o1)Nc1ccccc1` gave DAX1 inh-1 0, SMARCA2 act 3, ssDAF-12 act 2.1*, DAX1 inh-2 10*, hcDAF-12 act 14*, hgDAF-12 ag 18*, DAX1 conf 19*, SF1 mutant ctr 7.2*, LXRb hcDAF ctr 2, hcDAF12 conf 19*, hgDAF12 conf 16* and LXR ag 2 1.
Screening Cc1ccc2cc(CCNC(=O)c3cccs3)c(=O)[nH]c2c1C returned DAX1 inh-1 3, SMARCA2 act 1, ssDAF-12 act -1, DAX1 inh-2 5.6*, hcDAF-12 act 4, hgDAF-12 ag 19*, DAX1 conf 6.8*, SF1 mutant ctr 3.7*, hgDAF12 conf 18* and LXR ag 2 1.
Screening CC1(c2nnnn2-c2ccc3c(c2)OCCO3)CCC(=O)N1CC(F)(F)F (centres undefined) returned SMARCA2 act 7, ssDAF-12 act 0, DAX1 inh-2 1, hcDAF-12 act 1 and hgDAF-12 ag 5.
`C[C@@H]1CN([C@@H](C)CO)C(=O)CCCn2nncc2CO[C@@H]1CN(C)C(=O)Nc1ccc(C(F)(F)F)cc1` gave DAX1 inh-1 2, SMARCA2 act 3, ssDAF-12 act -1, DAX1 inh-2 0, hcDAF-12 act 0 and hgDAF-12 ag 0.
Screening O=C(Nc1cccc(-c2ccc(N3CCCCC3)nn2)c1)c1ccco1 returned DAX1 inh-1 -2, SMARCA2 act 4, ssDAF-12 act 1.6*, DAX1 inh-2 7.3*, hcDAF-12 act 5, hgDAF-12 ag 16*, DAX1 conf 2, SF1 mutant ctr 3.0*, hgDAF12 conf 14* and LXR ag 2 1.
For CNC(=O)Nc1ccc(S(N)(=O)=O)cc1 the results were DAX1 inh-1 0, SMARCA2 act 1, ssDAF-12 act -1, DAX1 inh-2 0, hcDAF-12 act -1 and hgDAF-12 ag -1.
O=C(NC1=NCCS1)c1sc2ccccc2c1Cl was read as DAX1 inh-1 1, SMARCA2 act 4, ssDAF-12 act 1.1*, DAX1 inh-2 4.7*, hcDAF-12 act 11*, hgDAF-12 ag 21*, DAX1 conf 12*, SF1 mutant ctr 7.4*, LXRb hcDAF ctr 1, hcDAF12 conf 9.7*, hgDAF12 conf 15* and LXR ag 2 1.
For Cc1ccc(NC(=O)c2cc3ccccc3o2)nc1 the results were DAX1 inh-1 1, SMARCA2 act 3, ssDAF-12 act 1.5*, DAX1 inh-2 16*, hcDAF-12 act 14*, hgDAF-12 ag 19*, DAX1 conf 17*, SF1 mutant ctr 9.9*, LXRb hcDAF ctr 2, hcDAF12 conf 14*, hgDAF12 conf 19* and LXR ag 2 1.
For CCN(CC(=O)Nc1ccc2c(c1)OCCO2)C(=O)c1cc(Cl)nc2ccccc12 the results were DAX1 inh-1 0, SMARCA2 act -2, ssDAF-12 act -1, DAX1 inh-2 -1, hcDAF-12 act 0 and hgDAF-12 ag 8.
COc1ccc(-c2csc(Nc3ccccc3)n2)cc1 was read as DAX1 inh-1 2, SMARCA2 act 2, ssDAF-12 act 0, DAX1 inh-2 7.4*, hcDAF-12 act 5, hgDAF-12 ag 21*, DAX1 conf 13*, SF1 mutant ctr 8.2*, hgDAF12 conf 20* and LXR ag 2 1.
C[C@@H]1CN([C@@H](C)COC(=O)C(C)(C)C)C(=O)c2cc(NC(=O)Nc3ccccc3)ccc2O[C@@H](C)CCCCO[C@H]1CN(C)S(=O)(=O)c1ccc(F)cc1 was read as ssDAF-12 act -1, hcDAF-12 act -2 and hgDAF-12 ag -1.
For O=C(/C=C1\OCc2ccccc21)c1ccccc1 the results were SMARCA2 act 7, ssDAF-12 act 1.3*, DAX1 inh-2 5.6*, hcDAF-12 act 9.5*, hgDAF-12 ag 19*, DAX1 conf 7.2*, SF1 mutant ctr 4.8*, LXRb hcDAF ctr 1, hcDAF12 conf 11*, hgDAF12 conf 17* and LXR ag 2 1.
Screening S=C(Nc1ccc(Cl)cc1Cl)N1CCOCC1 returned DAX1 inh-1 -1, SMARCA2 act -1, ssDAF-12 act 0, DAX1 inh-2 0, hcDAF-12 act 0 and hgDAF-12 ag 0.
Screening CN(CCCn1ccc(N)nc1=O)Cc1ccco1 returned DAX1 inh-1 0, SMARCA2 act -3, ssDAF-12 act -1, DAX1 inh-2 0, hcDAF-12 act -1 and hgDAF-12 ag -2.
`CC(NC(=O)COC(=O)Cc1cccs1)c1ccc(F)cc1` (centres undefined) gave DAX1 inh-1 0, SMARCA2 act -3, ssDAF-12 act -1, DAX1 inh-2 1, hcDAF-12 act -1 and hgDAF-12 ag 1.
Screening Cc1ccc(NC(=O)CSc2nc3ccccc3c(=O)[nH]2)cc1[N+](=O)[O-] returned DAX1 inh-1 -1, SMARCA2 act -3, ssDAF-12 act -1, DAX1 inh-2 0, hcDAF-12 act 3 and hgDAF-12 ag 4.
Screening c1coc(-c2cc3nc(NC4CCCCC4)ccn3n2)c1 returned SMARCA2 act 5, ssDAF-12 act 1.2*, DAX1 inh-2 10*, hcDAF-12 act 10*, hgDAF-12 ag 22*, DAX1 conf 15*, SF1 mutant ctr 10*, LXRb hcDAF ctr 2, hcDAF12 conf 12*, hgDAF12 conf 19* and LXR ag 2 1.
Screening Cc1nn(-c2ccccc2)c(Cl)c1/C=N/NC(=O)c1[nH]ncc1Br returned DAX1 inh-1 -2, SMARCA2 act 3, ssDAF-12 act 1, DAX1 inh-2 12*, hcDAF-12 act 6.0*, hgDAF-12 ag 15*, DAX1 conf 13*, SF1 mutant ctr 7.3*, hgDAF12 conf 15* and LXR ag 2 1.

Compound activity deposited in PubChem BioAssay by The Scripps Research Institute Molecular Screening Center.
